# Results reported in PubChem BioAssay (NCATS).
# Inconclusive results are not listed. Entries that show only a call come without a potency. The source made the active and inactive calls. Unless noted, calls come from the whole dose curve; as a rule, active = well fitted curve in the direction sought with a large enough effect; inconclusive = small, poorly fitted or top-dose-only effect, or another doubt; inactive = no such curve, though single readings can be large; an effect the other way counts as inactive or inconclusive.
# What was measured:
# [1] = biological target: Mitogen-activated protein kinase 10 (Mus musculus) (UniProt Q61831); test: JNK3 AlphaScreen Assay (AID 530; active = well fitted curve in either direction with a large enough effect, not every such curve was filed as active;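 note: kinase came from lysate of stimulated human HepG2 cells; signal reports phosphorylation of biotinylated GST-cJun 1-79 at Ser73 with 10 µM ATP; series mostly up to about 57 µM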)
# Summary of the method: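 Biotinylated GST-cJun(1-79) served as substrate for JNK3 in HepG2 lysates stimulated with IL-1beta and TNF-alpha. ATP was 10 uM final, pH 7.6. Ser73 phosphorylation was quantified by AlphaScreen (680 nm excitation).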
# [2] = biological target: Cytochrome P450 3A4 (Homo sapiens) (UniProt P08684); test: qHTS Assay for Activators of Cytochrome P450 3A4 (AID 885); note: nearly all actives have a fitted effect of over 65% in size
# Chain of Cytochrome P450 3A4 (Homo sapiens) (P08684 whole entry, looked up): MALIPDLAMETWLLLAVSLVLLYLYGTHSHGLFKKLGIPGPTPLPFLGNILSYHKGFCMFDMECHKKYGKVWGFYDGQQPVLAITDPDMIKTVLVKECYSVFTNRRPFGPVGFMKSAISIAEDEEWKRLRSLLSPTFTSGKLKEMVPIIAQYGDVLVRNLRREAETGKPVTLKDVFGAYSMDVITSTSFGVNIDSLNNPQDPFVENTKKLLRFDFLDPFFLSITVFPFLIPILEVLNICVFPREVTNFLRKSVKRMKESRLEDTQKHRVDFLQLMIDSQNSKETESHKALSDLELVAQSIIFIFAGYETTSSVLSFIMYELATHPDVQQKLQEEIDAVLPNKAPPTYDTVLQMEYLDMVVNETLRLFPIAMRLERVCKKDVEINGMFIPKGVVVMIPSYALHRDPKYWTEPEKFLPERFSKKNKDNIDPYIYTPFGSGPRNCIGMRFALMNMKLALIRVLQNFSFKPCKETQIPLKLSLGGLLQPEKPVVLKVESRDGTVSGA
# Summary of the method: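 Luminescent readout of luciferin formed from 25 uM Luciferin-PPXE (KM level) by 20 nM CYP3A4 in 200 mM KPO4, with 60 min NADPH-driven reaction at room temperature after 10 min compound exposure. Ketoconazole (57 uM) defined 100% inhibition.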
# [3] = biological target: Calcium and integrin-binding protein 1 (Homo sapiens) (UniProt Q99828); test: Primary qHTS for Identification of Calcium Integrin Binding Protein 1 (CIB1) Competitor (AID 1508620);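 note: GST tagged CIB1 binding a fluorescein labelled alphaIIb integrin peptide tracer; top concentration of the series differs between compounds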
# Chain of Calcium and integrin-binding protein 1 (Homo sapiens) (Q99828 whole entry, looked up): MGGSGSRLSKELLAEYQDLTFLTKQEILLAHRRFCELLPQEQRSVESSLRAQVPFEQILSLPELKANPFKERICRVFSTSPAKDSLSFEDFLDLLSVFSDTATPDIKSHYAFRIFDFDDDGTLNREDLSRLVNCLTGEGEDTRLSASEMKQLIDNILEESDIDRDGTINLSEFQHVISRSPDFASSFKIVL
# Summary of the method: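 Fluorescence polarization competition: CIB1-GST (1 uM final) preincubated with compound 15 min at room temperature, then FITC-labeled alphaIIb peptide (100 nM final) added for another 15 min. Polarization read at Ex 480/Em 540.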
# [4] = qHTS for Inhibitors of the vitamin D receptor (VDR): Hit Validation using a Texas Red Assay (AID 602201); note: potency is the fitted concentration of half-maximal effect
# Source text: The vitamin D receptor (VDR) is a ligand-activated transcription factor and is partially responsible for the regulation of the endocrine system. This includes the transcriptional regulation of genes involved in the production of the parathyroid hormone (PTH) and the regulation of the blood calcium level. High levels of PHT can cause hypercalcemia in the case of primary and tertiary hyperparathyroidism. The VDR-mediated gene regulation, activated by its ligand 1,25-dihydroxyvitamin D3 (1,25-(OH)2D3), is governed by the recruitment of coactivators. Our hypothesis is that small molecules, with the ability to inhibit the interaction between VDR and certain coactivators, are able to selectively modulate VDR-mediated transcription. […]
# In a collaboration between the University of Wisconsin, Milwaukee and the NIH Chemical Genomics Center (NCGC) a HTS-compatible enzymatic assay was developed. The assay uses fluorescence polarization as its read-out to measure the inhibition between VDR and coregulator peptide SRC2-3 exerted by small molecules. […]
# Four microliter of either 1.5 uM VDR-LBD, […] LG19078, and 7 nM Texas Red (all final concentrations) in columns 1, 2, and 5 to 48 or 7 nM Texas Red in columns 3 and 4 are dispensed into black medium-binding solid bottom Greiner plates. […] It is then read on the Envision for a fluorescent polarization read-out (Ex 595 nm/Em 615 nm)
# [5] = qHTS for Inhibitors of Ubiquitin-specific Protease USP2a Using CHOP2 as the Reporter: K633 Counterscreen (AID 652168); note: series mostly up to about 57 µM
# Summary of the method: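 Detection-system control: fluorescence of K48-linked DiUb-4IQF substrate (100 nM as added) tracked over time, Ex 525/Em 598, with pinned compounds and no enzyme, in pH 8 Tris buffer containing beta-mercaptoethanol and 0.05% Chaps.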
# [6] = qHTS for Inhibitors of Ubiquitin-specific Protease USP2a Using CHOP2 as the Reporter: Cytotox Assay (AID 652170);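 note: HCT116 human colon cancer cells at 600 per well; series mostly up to about 46 µM; nearly all actives have a fitted effect of over 70% in size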
# Summary of the method: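 Cytotoxicity read as ATP luminescence (CellTiter-Glo) after 72 hr compound treatment at 37 deg C. Cells: HCT116, 600/well in DMEM plus 10% FBS. Normalization between DMSO-treated cells and cell-free wells.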
compound,measurement,setting,value
CCN1CCCC1Cn1c(-c2ccccc2)nc2c(NC3CCCCC3)nc(C)nc21 (stereo not drawn),outcome,[1],inactive
same,Potency,[2],inactive
same,Potency,[3],inactive
CCN(CC)CCCCn1c(-c2ccccc2)nc2c(NC3CCCCC3)nc(C)nc21,outcome,[1],inactive
same,Potency,[2],inactive
same,Potency,[3],inactive
CCCn1c(-c2ccc(F)cc2)nc2c(NCCN(C(C)C)C(C)C)nc(C)nc21,outcome,[1],inactive
same,Potency,[2],inactive
same,Potency,[3],inactive
CCCn1c(-c2ccc(F)cc2)nc2c(NC(C)CN(C)C)nc(C)nc21 (stereo not drawn),outcome,[1],inactive
same,Potency,[2],inactive
same,Potency,[3],inactive
CCCCNc1nc(C)nc2c1nc(-c1ccccc1)n2CCCN(CC)CC,outcome,[1],inactive
same,Potency,[2],inactive
same,Potency,[3],inactive
COCCNc1nc(C)nc2c1nc(-c1ccccc1)n2CCCN1CCCCC1C (stereo not drawn),outcome,[1],inactive
same,Potency,[2],inactive
same,Potency,[3],inactive
CCCCNc1nc(C)nc2c1nc(-c1ccccc1)n2CCCCN(CC)CC,outcome,[1],inactive
same,Potency,[2],inactive
same,Potency,[3],inactive
CCN(CC)CCCC(C)n1c(-c2ccccc2)nc2c(NCCOC)nc(C)nc21 (stereo not drawn),outcome,[1],inactive
same,Potency,[2],inactive
same,Potency,[3],inactive
Cc1nc(NC2CCCCC2)c2nc(-c3ccccc3)n(CCN3CCCC3)c2n1,outcome,[1],inactive
same,Potency,[2],inactive
same,Potency,[3],inactive
CCCn1c(C)nc2c(NCc3ccccc3)nc(C)nc21,outcome,[1],inactive
same,Potency,[2],inactive
same,Potency,[3],inactive
CCCn1c(C)nc2c(NC3CCCCC3)nc(C)nc21,outcome,[1],inactive
same,Potency,[2],inactive
same,Potency,[3],inactive
COCCN(CCOC)c1nc(C)nc2c1nc(-c1ccccc1)n2CCN(C)C,outcome,[1],inactive
same,Potency,[2],inactive
same,Potency,[3],inactive
CCCn1c(-c2ccc(F)cc2)nc2c(NCC3CCN(C)CC3)nc(C)nc21,outcome,[1],inactive
same,Potency,[2],inactive
same,Potency,[3],inactive
CCCn1c(-c2ccc(F)cc2)nc2c(NCCN3CCCCC3)nc(C)nc21,outcome,[1],inactive
same,Potency,[2],inactive
same,Potency,[3],inactive
Cc1nc(N2CCOCC2)c2nc(-c3ccccc3)n(CCCN3CCCCC3C)c2n1 (stereo not drawn),outcome,[1],inactive
same,Potency,[2],inactive
same,Potency,[3],inactive
Cc1nc(NCc2ccccc2)c2nc(-c3ccccc3)n(CCN(C)C)c2n1,outcome,[1],inactive
same,Potency,[2],inactive
same,Potency,[3],inactive
Cc1nc(N2CCOCC2)c2nc(-c3ccccc3)n(CCN3CCOCC3)c2n1,outcome,[1],inactive
same,Potency,[2],inactive
same,Potency,[3],inactive
CCCn1c(C)nc2c(NCCCCN(CC)CC)nc(C)nc21,outcome,[1],inactive
same,Potency,[2],inactive
same,Potency,[3],inactive
CCCn1c(-c2ccc(F)cc2)nc2c(NCCCN(CC)CC)nc(C)nc21,outcome,[1],inactive
same,Potency,[2],inactive
same,Potency,[3],inactive
CCCn1c(-c2ccc(F)cc2)nc2c(NC(C)CCCN(CC)CC)nc(C)nc21 (stereo not drawn),outcome,[1],inactive
same,Potency,[2],inactive
same,Potency,[3],inactive
COCCNc1nc(C)nc2c1nc(-c1ccccc1)n2CCN1CCCC1,outcome,[1],inactive
same,Potency,[2],inactive
same,Potency,[3],inactive
CCCCNc1nc(C)nc2c1nc(-c1ccccc1)n2CC1CCN(C)CC1,outcome,[1],inactive
same,Potency,[2],inactive
same,Potency,[3],inactive
CCCn1c(-c2ccc(F)cc2)nc2c(N3CCC(N(C)C)C3)nc(C)nc21 (stereo not drawn),outcome,[1],inactive
same,Potency,[2],inactive
same,Potency,[3],inactive
CCN1CCCC1Cn1c(-c2ccccc2)nc2c(N3CCOCC3)nc(C)nc21 (stereo not drawn),outcome,[1],inactive
same,Potency,[2],inactive
same,Potency,[3],inactive
CCCn1c(C)nc2c(N3CCOCC3)nc(C)nc21,outcome,[1],inactive
same,Potency,[2],inactive
same,Potency,[3],inactive
CCN(CC)CCCn1c(-c2ccccc2)nc2c(N(CCOC)CCOC)nc(C)nc21,outcome,[1],inactive
same,Potency,[2],inactive
same,Potency,[3],inactive
COCCN(CCOC)c1nc(C)nc2c1nc(-c1ccccc1)n2CCCN1CCCCC1C (stereo not drawn),outcome,[1],inactive
same,Potency,[2],inactive
same,Potency,[3],inactive
CCCn1c(C)nc2c(N(CCN(C)C)Cc3ccccc3)nc(C)nc21,outcome,[1],inactive
same,Potency,[2],inactive
same,Potency,[3],inactive
COCCN(CCOC)c1nc(C)nc2c1nc(-c1ccccc1)n2CCCN(C)C,outcome,[1],inactive
same,Potency,[2],inactive
same,Potency,[3],inactive
Cc1nc(N2CCOCC2)c2nc(-c3ccccc3)n(CCN3CCCCC3)c2n1,outcome,[1],inactive
same,Potency,[2],inactive
same,Potency,[3],inactive
O=C(Cc1ccccc1)Nc1sc2c(c1C(=O)Nc1ccc(Cl)cc1)CCCC2,Potency,[4],4.47 µM (active)
same,Potency,[3],inactive
Cc1ccc(NC(=O)c2ccncc2NS(=O)(=O)c2ccc(C)cc2)cc1,outcome,[5],inactive
same,Potency,[6],inactive
same,Potency,[3],inactive
O=C(Nc1ccc(S(=O)(=O)Nc2nccs2)cc1)C1CCC2(CC1)CC2,outcome,[5],inactive
same,Potency,[6],inactive
same,Potency,[3],inactive
